Most compounds without a hit are left out; they make up all but 1.7% or so of the library.
Coupling enz – qHTS Assay for Inhibitors of Fructose-1,6-bisphosphate Aldolase from Giardia Lamblia: Coupling assay counterscreen | coupling enzyme system counterscreen, AmpLite Red fluorescence | activity change, negative = inhibition, % at 58.2 µM, hits read low | hit rate 0.67% among 290,000 | AID 2472, 2010; in the data active means activity change below about -30%
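Coupling enzymes only (glyceraldehyde-3-phosphate) + compound, at 57.5 uM final, 10 min RT; add substrate/coupling/AmpLite Red mix, 20 min RT; fluorescence ex 525/em 598 nm. Actives flag coupling-system interference.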
hERG WT inh – qHTS for Inhibitors of KCHN2 3.1: Wildtype qHTS | Voltage-gated inwardly rectifying potassium channel KCNH2 (Homo sapiens), Q12809 | U2OS, BacMam KCNH2, thallium flux FluxOr; stronger effect = lower value | activity change, % at 1.84 µM | hit rate 0.37% among 340,000 | AID 720551, 2013;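 active means maximum activity change below -70%; inconclusive means maximum activity change between -70% and -50%; inactive means maximum activity change above -50%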
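U2OS cells transduced with wild-type KCNH2 virus are loaded with FluxOr dye for 45 min, and thallium flux is measured in kinetic reads before and after stimulation buffer. Rate constants are normalized to DMSO controls.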
KCNH2 3.1 inh – qHTS for Inhibitors of KCHN2 3.1: Mutant qHTS; Potassium voltage-gated channel subfamily H member 2, brain isoform KCNH2 3.1 (human); hit rate 0.95% among 340,000; activity change, % (tested at about 1.8 µM); U2OS KCNH2 3.1, thallium flux FluxOr; stronger effect = lower value;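 active means maximum activity change below -70%; inconclusive means maximum activity change from -70% to -50%; inactive means maximum activity change above -50%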;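 further: thallium influx rate constant from kinetic fluorescence after stimulation buffer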
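Measured as rate of thallium-driven FluxOr signal in transduced U2OS cells carrying the 3.1 channel, read kinetically for 2 min upon stimulation; values are rate constants scaled to DMSO control wells.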
USP1 inh – Inhibitors of USP1/UAF1: Primary Screen; hit rate 0.23% among 390,000; recombinant USP1/UAF1, Ub-Rhodamine cleavage fluorescence; Ubiquitin carboxyl-terminal hydrolase 1 (Homo sapiens), O94782; Potency, µM (titrated, usually from 57.1 µM), for inactives: top-dose activity change, negative = inhibition, usual class: inhibitors; active means well fitted inhibition curve with a large enough effect; inconclusive means small, poorly fitted or top-dose-only effect; inactive means no such curve, though single readings can be large or run the other way; further: potency means the concentration at half of the fitted maximal effect; nearly all actives have a fitted effect of over 60% in size
Target sequence (O94782 whole entry, looked up): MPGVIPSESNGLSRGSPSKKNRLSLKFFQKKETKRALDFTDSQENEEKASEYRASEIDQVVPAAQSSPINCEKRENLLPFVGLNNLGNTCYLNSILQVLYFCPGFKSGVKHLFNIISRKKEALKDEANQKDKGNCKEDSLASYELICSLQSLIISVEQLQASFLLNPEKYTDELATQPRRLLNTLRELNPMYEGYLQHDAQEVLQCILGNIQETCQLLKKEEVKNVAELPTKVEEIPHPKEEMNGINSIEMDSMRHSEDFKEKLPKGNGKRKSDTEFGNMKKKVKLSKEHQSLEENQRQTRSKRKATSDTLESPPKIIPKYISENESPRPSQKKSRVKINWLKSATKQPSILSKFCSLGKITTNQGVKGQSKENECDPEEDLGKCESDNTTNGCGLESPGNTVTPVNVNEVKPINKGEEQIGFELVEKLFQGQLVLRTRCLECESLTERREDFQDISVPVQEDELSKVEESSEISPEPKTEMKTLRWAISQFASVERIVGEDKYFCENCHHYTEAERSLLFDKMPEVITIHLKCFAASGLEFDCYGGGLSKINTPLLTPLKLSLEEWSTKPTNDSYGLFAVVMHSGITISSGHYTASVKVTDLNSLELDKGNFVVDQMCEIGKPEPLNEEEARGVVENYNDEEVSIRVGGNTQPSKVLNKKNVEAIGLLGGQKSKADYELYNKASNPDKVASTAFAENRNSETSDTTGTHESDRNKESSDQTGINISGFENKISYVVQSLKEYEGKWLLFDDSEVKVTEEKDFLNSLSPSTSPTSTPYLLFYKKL
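Step one: compound is pinned into 1nM USP1/UAF1 in HEPES pH 7.8 buffer with TCEP. Step two: 15 min room-temperature incubation. Step three: Ub-Rho (150nM final) starts cleavage, tracked by fluorescence over six one-minute reads.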
Giardia killer – Small Molecules that selectively kill Giardia lamblia: qHTS; activity change, % at 7.66 µM, hits read low; hit rate 0.15% among 340,000; Giardia lamblia trophozoite viability; in the data active means activity change below about -80%; inconclusive means between about -30% and that limit;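 further: parasites exposed to compound for two days anaerobically before the ATP read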
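Compounds were tested on trophozoites seeded at 100 cells/well and held 48 hrs at 37 deg C anaerobically. An ATP-based luminescent kit measured the remaining live cells.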
An asterisk follows results filed as active; i = inactive; ? = inconclusive; . = not tested or not shown; [ ] = dose if it differs, or a comment. On the % scale 0 is the no-effect control and ±100 the full control effect.

SMILES	Coupling enz	hERG WT inh	KCNH2 3.1 inh	USP1 inh	Giardia killer
Cc1ccc(/C(N)=N/OC(=O)N2c3ccccc3Sc3ccccc32)cc1	.	-176*	8	-24%	37
CCOc1ccccc1CNC(=O)CN1C(=O)CCc2cc(S(=O)(=O)N3CCCCC3)ccc21	.	.	.	-11%	.
CCN1/C(=C2\C(=O)N(c3ccccc3)N=C2C)C=Cc2cc(C)ccc21	3	0	-102*	-8%	-16
c1cncc(CNC2CCCc3ccccc32)c1 (configuration not stated)	1	-18	-99*	-2%	-4
COc1ccc(C2C3C=CCC(C)C3C(=O)N2Cc2ccccc2)cc1Cl (configuration not stated)	5	.	.	.	15
COc1ccc(C(=O)Nc2ccccc2C(=O)N/N=C/c2cccc3ccccc23)cc1	1	-1	-1	-24%	-95*
CSc1nnc(-c2ccccc2)c(-c2ccccc2)n1	5	-10	3	-22%	-5
Cc1ccccc1/C=C/c1cc[n+](C)cc1	-2	-3	-9	-16%	10
COc1cc(C(=O)Nc2sc3c(c2C#N)CCCC3)c(Br)c(OC)c1OC	.	.	.	-20%	.
COc1cc2c(cc1OC)C(C)N(CCc1ccc(Cl)cc1)CC2 (configuration not stated)	.	-12	-84*	?	8
S=C(NCc1ccccc1)N1CCN(c2ccccc2)CC1	6	0	-74*	-14%	-2
O=S(CC(O)(c1ccccc1)c1ccccc1)CC(O)(c1ccccc1)c1ccccc1	.	6	3	-7%	.
CC[C@H](C)[C@H](NC(=O)[C@H](Cc1ccc(O)cc1)NC(=O)[C@@H]1CCCN1C(=O)[C@H](CCCCN)NC(=O)[C@@H](N)CCCCN)C(=O)N[C@@H](CC(C)C)C(=O)O	-2	.	.	.	.
Cc1onc(-c2ccccc2)c1C(=O)Nc1ccc(NC(=O)c2c(-c3ccccc3)noc2C)cc1	.	-7	-24	-24%	-2
O=C(NCCc1ccccc1)c1ccc(-c2ccc(F)cc2)o1	0	7	8	?	-1
O=C1/C(=C/c2ccco2)Oc2c1ccc(O)c2CN1CCCCC1	-8	8	-1	32µM*	-4
CN(C)c1ncnc2ccc(-c3ccccc3C#N)cc12	0	.	.	.	.
CCCCN(C)C1=CC2=CC(=C(C#N)C#N)CCC2CC1 (configuration not stated)	-4	-87*	-102*	i[2.29 µM]	3
O=C(CCC(=O)N1CC2CCCN2c2ccccc21)NCc1ccccc1 (configuration not stated)	.	.	.	-21%	.
O=C(NCCCN1CCOCC1)c1ccccc1N1C(=O)[C@@H]2Cc3c([nH]c4ccccc34)C(c3cccc(Cl)c3)N2C1=O (some centres not stated)	1	?	-77*	-3%	27
S=c1nc(SCc2ccccc2)[nH]c2ccccc12	1	?	-128*	-10%	-7
CCOC(=O)C1(CCOc2ccccc2)CCN(Cc2cccc(OC)c2O)CC1	-2	-102*	-113*	3%	-8
Cc1ccc(C(=O)N2CCn3c4c(c5cc(C)ccc53)CCCC42)cc1 (configuration not stated)	.	.	.	-9%	.
O=C(CS(=O)(=O)c1ccccc1)Nc1ncc([N+](=O)[O-])s1	8	-1	-7	-13%	?
CCCNC(=O)CSc1nnc(C)s1	3	18	-13	3%	1
CCN(C(=S)Nc1cc(S(=O)(=O)N2CCOCC2)ccc1Cl)c1cccc2ccccc12	-93*	-1	-4	-8%	-3
COc1ccc(Nc2oc(-c3ccc(COc4cccc(C)c4)o3)nc2C#N)cc1	.	.	.	-11%	.
COc1cccc(C(=O)C2CCCN(Cc3cccn3-c3ccccn3)C2)c1 (configuration not stated)	7	?	-101*	-28%	-20
